Measured values published in the supplement of paper PMC11383364.

Test system: SUM149
Test: percent difference in area under dose-response curve of relative cell number, RPMI vs HPLM; higher = drug relatively more effective in HPLM than RPMI (negative = less effective in HPLM)
Settings: treatment time: 72 h; dose range: 10-point, 1 nM to 20 µM; media compared: RPMI vs HPLM
Procedure: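 SUM149 triple-negative breast cancer cells, 500 cells/well in 384-well plates, were grown in RPMI or human plasma-like medium (HPLM) with 5% dialyzed FBS. They were pin-transferred with an anticancer plus metabolic-inhibitor library in 10-point dose series (20 µM to 1 nM). After 72 h, cells were fixed, stained with bisbenzimide and counted by Acumen plate cytometry. The AUC of relative survival vs dose was computed per medium, and the percent difference in AUC between RPMI and HPLM is reported.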

| SMILES | percent difference in area under dose-response curve |
| --- | --- |
| Cc1cnc(Nc2ccc(OCCN3CCCC3)cc2)nc1Nc1cccc(S(=O)(=O)NC(C)(C)C)c1 | -10.7% |
| CNC(=O)c1ccccc1Sc1ccc2c(/C=C/c3ccccn3)n[nH]c2c1 [Axitinib] | -0.398% |
| CC[C@H](CO)Nc1nc(NCc2ccccc2)c2ncn(C(C)C)c2n1 [Roscovitine] | -1.29% |
| O=C1[C@H](CC[C@H](O)c2ccc(F)cc2)[C@@H](c2ccc(O)cc2)N1c1ccc(F)cc1 [Ezetimibe] | -5.77% |
| NC(=O)c1[nH]nc([C@@H]2O[C@H](CO)[C@@H](O)[C@H]2O)c1O [Pyrazofurin] | 5.89% |
| Cc1c(-c2ccc(-c3ccccc3F)cc2)nc2ccc(F)cc2c1C(=O)O [Brequinar] | -6.11% |
| Cc1cnc(NC(=O)Nc2cc(Br)c(C)cc2OC[C@@H]2CNCCO2)cn1 | 1.27% |
| N#Cc1c(NC(=O)c2cccc3ccccc23)sc2c1CCCC2 [JNK_Inhibitor_IX] | -13.1% |
| O=c1cnn([C@@H]2O[C@H](CO)[C@@H](O)[C@H]2O)c(=O)[nH]1 [6_Azauridine] | 15.1% |
| Clc1ccc(C(c2ccccc2Cl)C(Cl)Cl)cc1 (stereo not given) [Mitotane] | -3.24% |
| COc1cc2/c(=N/c3ccc(Br)cc3F)nc[nH]c2cc1OCC1CCN(C)CC1 [Vandetanib] | -3.62% |
| Cc1cc2c(F)c(Oc3ncnn4cc(OC[C@@H](C)O)c(C)c34)ccc2[nH]1 [Brivanib] | -2.59% |
| CC1=C(/C=C/C(C)=C/C=C/C(C)=C/C(=O)Nc2ccc(O)cc2)C(C)(C)CCC1 [Fenretinide] | -3.15% |
| Cc1c(NC(=O)OC[C@@H]2COCCN2)cn2ncnc(Nc3ccc4c(cnn4Cc4cccc(F)c4)c3)c12 | 3.34% |
| Fc1cc(-c2cccc3ncc(-c4cnn(C5CCNCC5)c4)nc23)cc(F)c1CN1CCOCC1 | 2.04% |
| CN(C)Cc1ccc(-c2nc3cccc4c3n2CCNC4=O)cc1 | -5.91% |
| CC(NC(=O)c1ccccc1/N=C/c1c(O)ccc2ccccc12)c1ccccc1 (stereo not given) [Sirtinol] | -4.04% |
| CCOc1cc2ncc(C#N)c(Nc3ccc(F)c(Cl)c3)c2cc1NC(=O)/C=C/CN(C)C [Pelitinib] | 4.27% |
| c1cc(-c2cnn3cc(-c4ccc(OCCN5CCCCC5)cc4)cnc23)ccn1 [Dorsomorphin] | -2.35% |
| COc1cc(F)c(F)c(Nc2ccc(I)cc2F)c1NS(=O)(=O)C1(C[C@H](O)CO)CC1 [Refametinib] | -9.94% |

| SMILES | percent difference in area under dose-response curve |
| --- | --- |
| CCCCc1nc2cc(/C=C/C(=O)NO)ccc2n1CCN(CC)CC | 0.47% |
| C[C@H](NC(=O)Cc1cc(F)cc(F)c1)C(=O)N[C@@H]1C(=O)N(C)c2ccccc2-c2ccccc21 | 8.45% |
| Cc1cnc(Nc2ccc(OCCN3CCCC3)cc2)nc1Nc1cccc(S(=O)(=O)NC(C)(C)C)c1 [Fedratinib] | -9.15% |
| O=C(Nc1ccccc1-c1cn2c(CN3CCNCC3)csc2n1)c1cnc2ccccc2n1 | -8.03% |
| COc1ccc2cc(-c3nc(-c4ccc([S+](C)[O-])cc4)[nH]c3-c3ccncc3)ccc2c1 (stereo not given) [Tie2_kinase_inhibitor] | -0.194% |
| O=c1cc(N2CCOCC2)oc2c(-c3cccc4c3sc3ccccc34)cccc12 | -2.53% |
| Nc1ccn([C@@H]2C=C(CO)[C@@H](O)[C@H]2O)c(=O)n1 [Cyclopentenyl_cytosine] | 2.58% |
| CN1CCN(CCOc2cc(OC3CCOCC3)c3c(Nc4c(Cl)ccc5c4OCO5)ncnc3c2)CC1 [Saracatinib] | 14.3% |
| CS(=O)(=O)CCNCc1ccc(-c2ccc3ncnc(Nc4ccc(OCc5cccc(F)c5)c(Cl)c4)c3c2)o1 [Lapatinib] | -5.33% |
| O=C(Cc1ccc(-c2ccc(OCCN3CCOCC3)cc2)cn1)NCc1ccccc1 | -13.1% |
| COc1ccc(S(=O)(=O)Nc2cccnc2Nc2ccc(O)cc2)cc1 | -6.35% |
| COc1c(C)c2c(c(O)c1C/C=C(\C)CCC(=O)O)C(=O)OC2 [Mycophenolic_Acid] | -8.4% |
| N#CC[C@H](C1CCCC1)n1cc(-c2ncnc3[nH]ccc23)cn1 [SRuxolitinib] | -0.914% |
| Cc1nccn1-c1ccc(Sc2cccc(C3(C(N)=O)CCOCC3)c2)cc1 | -9.07% |
| CN1CCC(CNc2ccc3ncc(-c4cccc(OC(F)(F)F)c4)n3n2)CC1 [SGI1776_free_base] | -10.5% |
| C[C@H]1O[C@@H](O[C@H]2[C@@H](O)C[C@H](O[C@H]3[C@@H](O)C[C@H](O[C@H]4CC[C@@]5(C)[C@H](CC[C@@H]6[C@@H]5CC[C@]5(C)[C@@H](C7=CC(=O)OC7)CC[C@]65O)C4)O[C@@H]3C)O[C@@H]2C)C[C@H](O)[C@@H]1O [Digitoxin] | -8.01% |
| C=CCN(C)CCCCCCOc1ccc(C(=O)c2ccc(Br)cc2)c(F)c1 | -0.097% |
| CC(C)C[C@H](NC(=O)CNC(=O)c1cc(Cl)ccc1Cl)B1OC(=O)C(CC(=O)O)(CC(=O)O)O1 | -1.48% |
| COC(=O)Nc1ccc(-c2nc(N3CCOCC3)c3cnn(C4CCN(C(=O)OC)CC4)c3n2)cc1 | 0.775% |
| COc1cc2c(cc1O)CC[C@@H]1[C@@H]2CC[C@]2(C)[C@@H](O)CC[C@@H]12 [2Methoxyestradiol] | -12% |
